Compounds with a hit are over-represented: about 0.36% of the library has one in this group of screens.
AID504770 = E. coli YBA685 growth inhibition, screen for V. cholerae RctB inhibitors; E. coli YBA685 rctB-dependent plasmid, OD600 growth, 3 h; stronger effect = lower value; z-score (test concentration not listed); AID 504770; 0.27% of 130,000 active; in the data active = z-score below about -2, passing the limit was not always enough
CapD inh = blocks the Bacillus anthracis CapD enzyme. purified CapD enzyme, fluorescence intensity read-out; stronger effect = lower value. z-score (concentration not given with the values). 0.23% of 140,000 active. AID 492967; in the data active = z-score mostly below about -2.9, no sharp cut-off; inactive = mostly above about -1.9
Active calls of the source: *; i = inactive; x = no result shown.

SMILES	AID504770	CapD inh
CC(C)N=C(N)/N=C(\N)Nc1ccc(Cl)cc1	x	-1.32
Cc1ccc2c(c1)n([O-])c1c([n+]2=O)CCCC1	-0.75	0.135
O=C(COCc1cc(-c2ccc3c(c2)OCO3)on1)Nc1ccc(OC(F)(F)F)cc1	-2.55*	0.195
O=C(Oc1cc(Cl)cc(Cl)c1)c1ccno1	-2.55*	-1.11
CN(C)/C=C1\SC(=O)N(c2ccccc2)C1=O	1.15	-6.37*
Cc1ccc(OC(=O)c2ccno2)cc1	1.45	-2.94
CCC(=O)N1C2C=CC(C2)C1(C(F)(F)F)C(F)(F)F (configuration not stated)	2.35	-0.01
Cc1ccc(CC(C#N)Sc2nnc(C)n2Cc2ccccc2)cc1 (configuration not stated)	0.2	x
CCOC(=O)CCc1c(CC(=O)OCC)c[nH]c1/C=N/O	-0.25	-10.5*
CC1CN(c2nc(-c3cccs3)cc(C(F)(F)F)c2C#N)CC(C)O1 (configuration not stated)	-0.1	1.95
CN(C)Cc1ccccc1CN	-3.7*	x
CC1(C)CC(=O)/C(=N/Nc2ccccc2)CO1	-0.8	-4.01*
CC1Cc2ccccc2N1C1=CC(=O)CCC1 (configuration not stated)	0.35	-5.75*
Cc1noc(/C=C/N(C)C)c1S(=O)(=O)NC1CCCCC1	0	-4.21*
COc1ccccc1-n1c(CNC(=O)c2ccc(C)c([N+](=O)[O-])c2)nnc1SCC(=O)Nc1nnc(C)s1	x	0.255
O=C(O)c1cc(C=Nc2ccc(S(=O)(=O)NC3NC=CS3)cc2)c2c(c1)COCO2 (configuration not stated)	1.6	-5.2*
CN(C)/C=C/C(=O)c1cccs1	-0.9	-4.92*
Cn1c(=O)c2c(O)cc(=O)oc2c2ccccc21	x	0.205
CC(=O)CC(=O)c1c(C)[nH]n(-c2ccccc2)c1=O	x	-0.735
CCC(N)C12CC3CC(CC(C3)C1)C2 (configuration not stated)	0.95	0.71
O=C(CSc1ncn[nH]1)c1cccs1	-0.5	-0.24
C=C1c2cccc(O)c2C(O)=C2C(=O)[C@]3(O)C(O)=C(C(N)=O)C(=O)[C@@H](N(C)C)[C@@H]3[C@@H](O)[C@H]12	-3.35*	-0.365
COc1cc(SC)ccc1C(=O)Nc1cccnc1	-0.9	x
NS(=O)(=O)c1ccc(CNC(=O)c2ccccc2C(F)(F)F)cc1	-0.2	x
CC1=NN(c2ccc(Cl)c(C(=O)O)c2)C(=O)/C1=C/c1cn(Cc2ccccc2)c2ccccc12	x	-0.3
SMILES	AID504770	CapD inh
Cc1nc(SCCN2C(=O)c3ccccc3C2=O)c2c3c(sc2n1)CCC3	x	-0.08
O=C(c1cccs1)c1cccs1	x	-0.64
O=C1C=CC(=O)N1c1ccccc1F	-4.65*	x
CN(C)/C=C/C(=O)c1ccc2c(c1)CCO2	0.95	-6.09*
CNC(=O)C1c2ccccc2Oc2ccccc21	0.85	x
O=C1CC2(CCCC2)C(=O)N1c1ccc(OC(F)(F)F)cc1	-0.2	0.43
Nc1ncnc(Nc2ccc(Cl)c(Cl)c2)n1	x	-0.335
CN(C)/C=C/C(=O)c1ccccc1	-1.05	-4.9*
CSc1ccccc1N1C(=O)C=CC1=O	-2.55*	0.23
O=C(O)c1ccc2c(c1)C1C=CCC1C(c1ccc(Br)cc1)N2 (configuration not stated)	-0.15	-1.35
O=C1NC(=S)S/C1=C\C=C\c1ccccc1	-0.4	-4.03*
C=C1c2c(Cl)ccc(O)c2C(O)=C2C(=O)[C@]3(O)C(O)=C(C(N)=O)C(=O)[C@@H](N(C)C)[C@@H]3[C@@H](O)[C@H]12	-4.25*	0.66
O=S(=O)(Nc1ccc(N2CCCCC2)cc1)c1ccc(-c2ccccn2)s1	-0.4	0.135
CC1(C)C(C(=O)O)N2C(=O)CC2S1(=O)=O (configuration not stated)	-2.4*	-0.325
Cc1ccc(CN(C)C(=O)COc2ccccc2C#N)o1	-0.15	x
CSc1sc(C#N)c2c1C(=O)CC(C)(C)C2	x	-0.685
c1ccc(CNCCc2c[nH]c3ccccc23)cc1	0.95	-0.155
Cn1cccc1/C=N/n1cnnc1	0.3	-5.53*
COc1ccc2c(=O)c(-c3cnn(-c4ccccc4)c3)coc2c1	-0.75	-0.08
Cc1ccc(N2C(/N=C3\N=c4[nH]c5ccccc5c4=N3)=NC23C(=O)Nc2ccccc23)cc1C (configuration not stated)	-0.2	0.5
CC1Cc2ccccc2N1S(=O)(=O)c1ccccc1 (configuration not stated)	1.75	-0.785
CC(C)(C)c1ccccc1N1C(=O)C=CC1=O	-1.55	-0.015
O=C(OCCS(=O)(=O)c1ccc(C(F)(F)F)cn1)c1ccc(C(F)(F)F)cc1	-1.05	1.04
COc1ccc(CN(C)C(=O)c2ccc(C)cc2O)c(OC)c1	0.35	x
Cc1cc(C)nc(-n2nc(C)c3c2NC(=O)CC3c2ccccc2)n1 (configuration not stated)	0.2	-1.2
COc1ccc(CCNC(=O)c2ccccc2OC)cc1	0.75	x
Cc1c(C#N)sc2ccccc12	-0.8	-0.92
Cc1nc(Cc2nnc(SCC(=O)NCC34CC5CC(CC(C5)C3)C4)o2)cs1	-2.85*	x
